The panel holds about 83,000 compounds, 20% with a hit somewhere; the sample as a whole holds those more often.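 Single-concentration screen, 48 h exposure, 96-well plates. Endpoint: percent growth. Below 10 = active.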 Values without a mark were called inactive. Active and inactive are the calls of the source.

This is an account of results in PubChem BioAssay (NCI).

The test system of the assay is NCI/ADR-RES ovarian. Kind of assay: NCI-60 one-dose screen, 48 h (100 = growth as untreated, 0 = no growth, -100 = all killed). The conditions noted are these: 10 µM unless noted. The protocol: Growth inhibition of the NCI/ADR-RES human […] tumor cell line is measured as a screen for anti-cancer activity. Cells are grown in 96 well plates and exposed to the test compound for 48 hours. Compounds are tested at a single concentration, which is 10^-5 M for most compounds. The reported endpoint is percent growth (GI% or GIPRCNT), where numbers from 0 - 100% represent growth inhibition, and numbers from -100% - 0 represent cell death. For example, a value of 40 represents 60% growth inhibition. A value of 0 means no net growth occurred over the course of the experiment. A value of -40 indicates 40% of cells at the beginning of the experiment died by the end of the experiment. A value of -100 means all cells are dead at the end of the experiment.
NCI-60 Human Tumor Cell Lines Screen was performed using the standard one-dose NCI protocol, which is described in more detail at https://dtp.cancer.gov/discovery_development/nci-60/default.htm.
Compounds with GIPRCNT values below 10 were considered active. Activity score was based on GIPRCNT using the following formula: […]
Score is 0 for GIPRCNT values of 100 or above, 50 for GIPRCNT values of 0, and 100 for GIPRCNT values of -100.
As to `COc1ccc(C(=O)OC2C(OC3C(O)COC(O[C@H]4C[C@H]5[C@@H]6CC=C7C[C@@H](O)CC[C@]7(C)[C@H]6CC[C@]5(C)[C@H]4[C@H](C)C(=O)CCC(C)C)C3OC(C)=O)OCC(O)C2O)cc1` (stereo not given in full), the growth was 60.1%.

On to `O=C1CCCN1C1CCN2CCCc3cccc1c32` (stereo not given), for which the growth is 108%.

Consider `O=c1nc(-c2ccccc2)c2cc(-c3ccc(N4CCOCC4)cc3)ccc2[nH]1`, for which the growth is 95.3%.

Take `COc1cc(CN2CCC(N3CCCC3=O)c3ccccc32)cc(OC)c1OC` (stereo not given): the growth is 67.3%.

For `CCN(CC)c1ccc(/C=N/NC(=O)c2ccc(S(C)(=O)=O)cc2)c(O)c1`, the growth is 17.8%.

On to `COc1ccc(NC(=O)Cn2c(=O)sc3c(-c4ccc(Cl)cc4)cc(-c4ccc(Cl)cc4)nc32)cc1`, for which the growth was 89.2%.

As to `Cc1cc(-c2ccc(N=Nc3c(S(=O)(=O)O)cc4cc(S(=O)(=O)O)cc(O)c4c3O)c(C)c2)ccc1N=Nc1c(S(=O)(=O)O)cc2cc(S(=O)(=O)O)cc(O)c2c1O`, the growth is 108%.

Consider `COC(=O)OC1C(O[C@H]2C[C@H]3[C@@H]4CC=C5C[C@@H](O)CC[C@]5(C)[C@H]4CC[C@]3(C)[C@H]2[C@H](C)C(=O)CCC(C)C)OCC(O)C1OC1OCC(O)C(O)C1OC(=O)c1ccc(OC)cc1` (stereo not given in full), for which the growth was 70.5%.

In the case of `CCn1c(Cc2ccccc2Nc2c(Cl)cccc2Cl)nnc1SCC(=O)Nc1cccc(OC)c1`, the growth was 86.1%.

Consider `COc1cc(C2C(C#N)=C(N)Oc3cc4c(cc32)OCO4)cc2c1OCO2` (stereo not given), for which the growth was 11.2%.

Consider `CCCCc1nc(Cl)c(C2CC(c3ccc(S(N)(=O)=O)cc3)=NN2c2cc(Cl)cc(Cl)c2)[nH]1` (stereo not given), for which the growth was 90%.

For `CCSc1cnnc2ccccc12`, the growth is 104%.

Regarding `Cc1ccc(NC(=O)c2cc(NCc3cc(O)ccc3O)ccc2O)cc1`, the growth is 95.8%.

Consider `COc1cc(C2CC(c3ccc(Cl)cc3)=NN2C(C)=O)ccc1Oc1nc2c(c(=O)n(C)c(=O)n2C)n1C` (stereo not given), for which the growth was 61.6%.

Regarding `COc1cc(C2CC(c3ccc(Cl)cc3)=NN2C=O)ccc1Oc1ccnc2cc(Cl)ccc12` (stereo not given), the growth is 76.6%.

In the case of `O=C(Nc1cccc(N=Cc2c(O)ccc3ccccc23)c1)c1ccccc1`, the growth was 103%.

For `COc1ccc(/C=C/c2nc3ccccc3c(=O)n2-c2ccc(C#Cc3ccc(C(C)(C)C)cc3)cc2C)c(OC)c1`, the growth was 105%.

For `CCN(CC)CCNC(=O)n1cc(-c2ccncc2)c(-c2cc(Cl)cc(OC)c2)n1`, the growth is 86%.

Turning to `O=c1c2cc(Cl)ccc2oc2ccc(OCCCCCN3CCCCCC3)cc12`, the growth is 85.7%.

For the compound `COc1ccc(CNc2c3ccccc3nc3ccccc23)cc1F`, the growth was 20.8%.

Turning to `NC(N)=NC1CCCCC1`, the growth was 98%.

For the compound `Nc1cc(C(=O)O)cc(C(=O)O)c1`, the growth is 112%.

On to `CNC(=O)c1c(NC(=O)c2cccc(C(F)(F)F)c2)sc2c1CCC(=O)C2`, for which the growth is -7.1% (active).

Regarding `CCCNCCC(C)=O`, the growth was 100%.

For `COCc1nc(NS(=O)(=O)c2ccc(N)cc2)nc(C)c1Br`, the growth is 104%.

With `CN1CCC2(CC1)N=C(SCC(=O)Nc1cnc3ccccc3c1)C(c1ccc(Br)cc1)=N2`, the growth was 29.6%.

As to `CCCCOc1nc2ccccc2cc1/C=C/c1cc(/C=C/c2cc3ccccc3nc2OCCCC)n(-c2ccccc2)n1`, the growth is 106%.

In the case of `Oc1c(C(Nc2cccc3ccccc23)c2ccccc2)ccc2cccnc12` (stereo not given), the growth was 4.58% (active).

With `COc1ccc(-c2cc(-c3cn(-c4cccc(Cl)c4)nc3-c3ccc(OC)cc3)[nH]c(=S)n2)cc1`, the growth is 99.6%.

As to `Cc1ccc(C)c2c1SC1=NNC(Oc3ccc(Cl)cc3)=C(C#N)C(=N)N12`, the growth was 105%.

`COc1cc(CN(CCC(O)N2CCCC2=O)Cc2ccc3c(c2)OCO3)cc(OC)c1OC` (stereo not given): the growth was 103%.

Consider `CCNC(=O)c1ccc2c(c1)nc(-c1ccc(Cl)cc1)n2-c1cc(C(C)(C)C)[nH]n1`, for which the growth is 9.67% (active).

As to `Clc1cc(Cl)cc(-c2cnc3nonc3n2)c1`, the growth is 98.9%.

In the case of `O=C(Nc1ccncc1)C(=O)c1cn(S(=O)(=O)c2cccc(Cl)c2F)c2ccccc12`, the growth is 59.3%.

Turning to `CC(C)(C)OC(=O)N1CCCN(CCNc2nccc(-c3c(-c4cccc(O)c4)nc4sccn34)n2)S1(=O)=O`, the growth is 99%.

On to `COc1cc(/C=C/c2cc(/C=C/c3ccc(O)c(OC)c3)n(C(=O)Nc3ccc(F)c(Cl)c3)n2)ccc1O`, for which the growth was 12%.

As for `O=C(Nc1cccc(C2=NCCN2)c1)c1ccc(N=Nc2ccc(C(=O)Nc3cccc(C4=NCCN4)c3)cc2)cc1`, the growth was 100%.

For `O=C1/C(=C/c2ccccc2)SC(=Nc2ccccc2)N1Nc1ccccc1`, the growth is 8.98% (active).

For `COc1ccc2c(c1)sc1nc(-c3ccccc3)c(-c3cccc4ccccc34)n12`, the growth was 4.62% (active).

For `C=C1C(=O)O[C@H]2[C@H]1CC/C(COC(=O)NCc1cn(C)c3ccccc13)=C\CC[C@@]1(C)O[C@@H]21`, the growth was 19%.
